A selection: hits, their analogues and other compounds. The true share with any hit is near 2.7%.
ERG-DNA inh: blocks human ERG Ets domain binding to DNA; P11308; fluorescence polarization, His-ERG Ets domain / labelled DNA; Potency, µM (series often up to 76.9 µM), inactives show top-dose FP activity, negative = inhibition, usual class: inhibitors; hit rate 0.028% among 370,000; active means well fitted inhibition curve with a large enough effect in the polarisation, with a control signal flat; inconclusive means small, poorly fitted or top-dose-only effect, or effect the other way, or a change in a side signal; inactive means no such curve, though single readings can be large or run the other way; the % refers to the polarisation;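 further: polarization taken with two DNA probes labelled with fluorescein and Texas red; potency means the concentration at half of the fitted maximal effect; % of control where 0% means no effect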
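His-tagged ERG Ets domain (1 uM in the protein solution; 300mM KCl, 50mM Tris-HCl, 1mM EDTA, 1mM DTT, pH 7.5) received compound, then a probe mix of 5 nM fluorescein-DNA and 100nM Texas-615-DNA. Fluorescence polarization was read for both dyes.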
A549 tox: A549 cytotoxicity, counter-screen for Nrf2 inhibitors. A549 ARE-Fluc cells, CellTiter-Fluor viability, 18-24 h. Potency, µM (titrated, usually from 46 µM), inactives show at the top dose activity change, negative = cytotoxicity, most hits filed as inhibitors. hit rate 0.16% among 390,000; further: potency means the concentration at half of the fitted maximal effect; on the % scale 0 is the no-effect control and ±100 the full control effect
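A549 ARE-Fluc cells in 5% FBS OPTI-MEM, 5000 cells/well, rested 2 h then exposed to compounds in concentration-response for 18-24 h at 37 °C. Viability by CellTiter-Fluor fluorescence (Ex 405/Em 525) after 30 min; luciferase luminescence (BugLite, 15 min, RT) read afterwards.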
12-LOX inh: inhibitors of human 12S-lipoxygenase ALOX12; P18054; purified 12hLO, xylenol orange hydroperoxide absorbance; Potency, µM (highest dose often 108 µM), for the others: top-dose activity change, negative = inhibition, actives largely listed as inhibitors; hit rate 1.1% among 580,000; AID 1671190; further: potency means the concentration at half of the fitted maximal effect; on the % scale 0 is the no-effect control and ±100 the full control effect
Target sequence (P18054 whole entry, looked up): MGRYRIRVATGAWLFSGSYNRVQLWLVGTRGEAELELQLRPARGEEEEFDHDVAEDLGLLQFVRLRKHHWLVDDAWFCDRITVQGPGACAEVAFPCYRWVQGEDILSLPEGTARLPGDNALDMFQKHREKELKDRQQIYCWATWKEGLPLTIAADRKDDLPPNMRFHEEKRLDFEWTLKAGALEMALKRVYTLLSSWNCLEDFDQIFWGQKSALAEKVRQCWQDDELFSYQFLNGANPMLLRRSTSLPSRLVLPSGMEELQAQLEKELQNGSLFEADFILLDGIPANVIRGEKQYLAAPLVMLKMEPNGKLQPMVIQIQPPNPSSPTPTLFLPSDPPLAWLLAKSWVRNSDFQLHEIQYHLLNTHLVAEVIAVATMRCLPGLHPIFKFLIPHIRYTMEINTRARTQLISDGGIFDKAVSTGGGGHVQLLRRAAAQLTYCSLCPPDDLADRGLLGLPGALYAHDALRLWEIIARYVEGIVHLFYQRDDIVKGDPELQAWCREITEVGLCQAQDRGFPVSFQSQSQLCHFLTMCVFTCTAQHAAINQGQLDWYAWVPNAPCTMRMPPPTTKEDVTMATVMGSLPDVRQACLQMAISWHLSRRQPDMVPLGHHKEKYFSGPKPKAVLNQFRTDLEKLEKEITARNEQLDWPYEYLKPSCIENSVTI
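Purified human 12hLO at 150 nM in 25 mM Hepes, 0.01% Triton X-100, pH 7.0, preincubated 15 min at room temperature with compound. Reaction started with 40 uM arachidonic acid, 30 min at room temperature. Hydroperoxide measured by Fe-xylenol orange, 573/405 nm absorbance ratio.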
Nrf2 activator: activates Nrf2 signaling. AREc32 ARE-luciferase reporter (MCF7-derived line), luminescence, 24 h. Potency, µM (highest dose often 46.1 µM), for inactives: top-dose activation, usual class: activators. hit rate 0.31% among 410,000. AID 624171; further: potency means the concentration at half of the fitted maximal effect; % of control where 0% means no effect; nearly all actives have a fitted effect of over 65% in size
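Luminescent ARE reporter assay in AREc32_Fluc cells: overnight plating at 37 deg C, 24 hr compound incubation, Steady-Glo added, 30 min RT before reading.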
LDHA block: LDHA (human) enzyme inhibition; P00338; purified LDHA, NADH/diaphorase-resazurin fluorescence; hits give low values; activity change, % (values are at about 110 or 230 µM); hit rate 0.15% among 480,000; AID 1347041; in the data active means activity change below about -30%; inconclusive means mostly about -25% to -30%;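 further: plate controls were DMSO wells for no effect and wells without enzyme for full effect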
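Human LDH5 at 2 nM final in Tris HCl pH 7.4 with 0.06 mM NADH and 0.2 mM pyruvate, reacted 5 minutes at room temperature. Remaining NADH coupled via diaphorase/resazurin; resorufin fluorescence read at 0 and 20 minutes, normalized to enzyme-free and DMSO wells.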
Nrf2 block: Nrf2 pathway inhibition; Potency, µM (top dose mostly 46 µM), for the others: at the highest dose activity change, negative = inhibition, hits mostly inhibitors; hit rate 2.1% among 360,000; AID 504444; A549 ARE-Fluc reporter, luciferase luminescence, 18-24 h; further: potency means the concentration at half of the fitted maximal effect; on the % scale 0 is the no-effect control and ±100 the full control effect; nearly all actives have a fitted effect of over 60% in size
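Two sequential reads on A549 ARE_Fluc cells exposed to compound for 18-24 h: a CellTiter-Fluor fluorescence read for viability, then a luciferase luminescence read for Nrf2/ARE activity.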
Numbers without * were called inactive; ? = inconclusive; . = not tested or not shown; [ ] = dose if it differs, or a comment. Unless noted, the call rests on the fitted dose curve; in most records, active means well fitted curve in the direction sought with a large enough effect; inconclusive means small, poorly fitted or top-dose-only effect, or another doubt; inactive means no such curve, though single readings can be large; an effect the other way counts as inactive or inconclusive.

SMILES	ERG-DNA inh	A549 tox	12-LOX inh	Nrf2 activator	LDHA block	Nrf2 block
CCOc1ccc(C(=O)Nc2ccccc2N2CCOCC2)cc1	2%	5%	0%	0%	0	.
Cc1ccc(-n2c(C)nc3c(cnn3-c3ccc(F)cc3)c2=O)cc1	-1%	-11%	-19%	-1%	-1	15µM*
CCc1c(C)nc2ncnn2c1N1CCC(C(=O)NCc2cccs2)CC1	3%	-1%	0%	1%	-11	18µM*
COc1ccc(C2CC(=O)Oc3cc(C)c(Cl)cc32)cc1 (stereo not given)	3%	-2%	?	1%	0	2%
Cc1nc2ccn(Cc3ccco3)c(=O)c2cc1C(=O)Nc1ccc(F)cc1	1%	5%	?	13µM*	4	-14%
CC1CCN(c2nc(-c3ccccc3O)nc3ccccc23)CC1	-1%	-10%	1%	3%	0	28%
COc1cc(/C=C(/C#N)c2ccc(C(F)(F)F)cn2)ccc1O	.	.	8.9µM*	.	6	.
CCOc1ccc(CNC(=O)c2ncoc2-c2cccs2)cc1	.	.	-48%	.	4	.
Oc1ccc(N2CCN(c3ncnc4sc(-c5ccccc5)cc34)CC2)cc1	0%	-16%	?	11%	0	21µM*
Cc1cccc(NC(=O)C2CCN(S(=O)(=O)c3ccc4c(c3)OCCCO4)CC2)n1	-3%	-14%	?	2%	-1	15µM*
O=S(c1ccccc1O)S(=O)c1ccccc1O (stereo not given)	4%	-1%	2.2µM*	-1%	-7	4%
COc1cccc(OC)c1NC(=O)CN1CCN(C)CC1	0%	-3%	?	0%	-32*	-9%
Cc1ccc(C(=O)NC2CCCCC2C)c(C)c1 (stereo not given)	.	.	-18%	.	-3	.
O=C(CSc1nncc2ccccc12)N1CCCCC1	10%	-3%	-11%	21%	0	10µM*
Cc1ccc(NC(=O)CSc2nc(C)c(C)n2C2CCCC2)cc1S(=O)(=O)N1CCOCC1	.	.	5%	.	4	.
COc1cccc(Nc2nc(N)c(C(=O)c3ccc(OC)c(OC)c3OC)s2)c1	.	.	1%	.	11	.
Cc1occc1C(=O)N/N=C/C(Br)=C\c1ccccc1	6%	1%	-10%	14µM*	-3	?
COc1ccc2[nH]cc(CCNC(=O)CCC[C@H]3NC[C@@H]4C[C@H]3CN(Cc3ccccc3)C4)c2c1	.	.	4µM*	.	.	.
Cc1cccc(NC(=O)COc2ccc(/C=C\c3[nH]c(=O)[nH]c(=O)c3[N+](=O)[O-])cc2)c1	3%	0%	40µM*	0%	?	4%
CC(=O)Nc1ccc2c(c1)C(=Nc1ccc(C)cc1)c1ccccc1-2	1%	-1%	-6%	13µM*	-5	9%
Cc1ccc(N2NC(=O)/C(=C/c3ccc(-c4ccc(Cl)c(C(=O)O)c4)o3)C2=O)cc1	5%	0%	?	0%	-4	-3%
Cc1nc(C#N)c(N/N=C/c2cccc(Cl)c2)o1	0%	-9%	40µM*	7%	-12	12%
COC(=O)c1cc(NC(=O)c2cccc(C(F)(F)F)c2)c(=O)oc1C	-7%[15.4 µM]	2%	1%	27%	2	?
Cc1cc(C)c2cc3c(N)c(C(=O)N4CCc5ccccc5C4)sc3nc2c1	.	16%	-62%	0%	-11	?
O=C(N/N=C/C(Br)=C/c1ccccc1)C(O)c1ccccc1 (stereo not given)	2%	-4%	398%	11µM*	1	?
SMILES	ERG-DNA inh	A549 tox	12-LOX inh	Nrf2 activator	LDHA block	Nrf2 block
CCCCSc1oc(-c2ccco2)nc1S(=O)(=O)c1ccc(F)cc1	.	.	7.9µM*	.	11	.
CCOc1ccc2c(c1)[N+](C)(C)C(C)(C)C=C2C	7%	5%	?	2%	-16	-3%
Cc1ccc(C(CCNCCN(C)C)C2CCOC(C)(C)C2)cc1 (stereo not given)	.	.	?	.	2	.
CN1C(=O)CSc2ccc(NC(=O)N3CCN(c4ccccn4)CC3)cc21	.	-1%	-19%	9%	3	?
COC(=O)C(=Cc1ccc(-c2ccsc2C(=O)OC)o1)C(=O)OC	4%	?	-11%	13µM*	6	1%
CCC(=O)N1N=C(c2ccc(NS(=O)(=O)c3ccc(C)cc3)cc2)CC1c1ccco1 (stereo not given)	-2%	-19%	?	0%	0	18µM*
Cc1cccc(NS(=O)(=O)c2cc(NC(=O)Cc3n[nH]c(=O)c4ccccc34)ccc2C)c1	.	.	?	.	-24	.
Cc1oc(-c2nc(C#N)c(NCCCN(C)C)o2)cc1S(=O)(=O)N1CCCCCC1	.	.	18%	.	-18	.
Cc1ccc(-c2cnc3c(Nc4cccc(OC(F)(F)C(F)F)c4)nccn23)cc1	.	.	-2%	3%	-39*	.
Cc1ccc(NC(=O)c2c(NC(=O)c3ccccc3)sc3c2CCC3)cc1	-1%	1%	-3%	1%	-5	11%
Cc1cccc(/C=N/n2c(C3CCCCC3)n[nH]c2=S)c1	6%	5%	.	0%	-10	3%
O=C(NC(=S)Nc1cccc(CO)c1)c1ccc(-c2ccccc2)cc1	4%	1%	?	0%	-2	-12%
Cc1ccc2c(CN(C)CCOc3ccc(Cl)cc3)cc(=O)oc2c1	.	.	35µM*	.	9	.
COc1cccc(CNc2ncnc3cc(Cl)ccc23)c1	1%	7%	-21%	17%	-4	?
Cc1ccc(NC(=O)Cc2n[nH]c(=O)c3ccccc23)cc1S(=O)(=O)N1CCCCCC1	9%	-18%	211%	2%	-8	10µM*
CCOc1ccc(CN(C)C(=O)c2ccc3c(c2)NC(=O)C(C)S3)cc1OC (stereo not given)	3%	-19%	-10%	6%	-1	16µM*
Nc1ncnc2c1ncn2[C@@H]1O[C@H](COP(=O)(O)O)[C@@H](O)[C@H]1O	-15%	-1%	-6%	0%	-3	17%
COC(=O)CN1CCN(c2nc3c(c(=O)[nH]c(=O)n3C)n2Cc2ccc(F)cc2)CC1	.	.	?	.	11	.
Cc1ccc(NC(=O)CSc2nc(=O)[nH]c3c2CCCC3)cc1	.	.	-4%	.	-3	.
COc1ccccc1C(C)NC(=O)CN1CCN(c2ccc([N+](=O)[O-])c3cnccc23)CC1 (stereo not given)	.	.	11µM*	.	9	.
CCOc1nc2ccccc2nc1N1CCC(C(=O)NCc2cccc(C)c2)CC1	.	.	?	.	2	.
Cc1ccc(C(=O)/C=C/c2ccc(C(C)C)cc2)cc1[N+](=O)[O-]	.	.	-22%	.	-24	.
CC(Sc1nc2cc(S(=O)(=O)N(C)C)ccc2o1)C(=O)NC12CC3CC(CC(C3)C1)C2 (stereo not given)	.	.	0%	.	10	.
COc1ccc(Cc2nnc(SC(C)c3nc4ccccc4c(=O)[nH]3)n2N)cc1 (stereo not given)	.	.	?	.	5	.
